Test results as given in PubChem BioAssay (NCATS).
Calls of active or inactive are those of the source. The rule behind the calls is not given here.

system: HIV-1 nucleocapsid protein NCp7 (binding to TG oligonucleotide); assay: HIV Nucleocapsid (AID 346); conditions: HIV-1 NC / fluorescein-TGTGTGTG probe, fluorescence polarization;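 note: potency is for inhibitors that block NC binding and lower polarization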
Outline: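 Inhibition of nucleocapsid binding to single-stranded 5'-TGTGTGTG probe (10 nM) was measured by fluorescence polarization after 1 hr at room temperature with 100 nM protein under high-salt, zinc-containing, reducing conditions.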
Potency is the fitted concentration of half-maximal effect.

| Compound | Potency |
| --- | --- |
| c1cncc(-c2cc(-n3ccnc3)ncn2)c1 | > 20 µM (inactive) |
| Cc1nc2cnc(N3CCOCC3)nc2n(Cc2ccc(F)cc2)c1=O | > 20 µM (inactive) |
| Cc1ccccc1-c1cncnc1Nc1ccc(F)cc1 | > 20 µM (inactive) |
| CS(=O)(=O)Nc1cccc(-c2nccc(-n3ccnc3)n2)c1 | > 20 µM (inactive) |
| COCCNc1nc(-c2cccc(NS(C)(=O)=O)c2)nc2ccccc12 | > 20 µM (inactive) |
| O=c1cnc2cnc(Nc3ccccc3)nc2n1Cc1cccs1 | > 20 µM (inactive) |
| COCC(=O)N1CCC2(CCCN(c3ccc(-c4ccccc4)cc3)C2)CC1 | > 20 µM (inactive) |
| Cc1cnc(CNc2ncnc3ccc(-c4ccc(C(=O)N(C)C)cc4)cc23)cn1 | > 20 µM (inactive) |
| COc1cccc(-c2nc(NCCc3c[nH]c4ccc(OC)cc34)c3ccccc3n2)c1 | > 20 µM (inactive) |
| N#Cc1cccc(-c2cncnc2NCc2cccs2)c1 | > 20 µM (inactive) |
| COc1ccc2[nH]cc(CCNc3ccnc(-c4cccnc4)n3)c2c1 | > 20 µM (inactive) |
| CCNc1ncc2nc(-c3ccc(OC)cc3)c(=O)n(CCC#N)c2n1 | > 20 µM (inactive) |
| COc1cccc(Cn2c(=O)c(-c3cc(F)cc(F)c3)nc3cnc(N4CCOCC4)nc32)c1 | > 20 µM (inactive) |
| O=c1cnc2cnc(Oc3ccccc3)nc2n1C[C@H]1CCCO1 | > 20 µM (inactive) |
| COc1ccc(-n2c(=O)c(-c3ccc(F)cc3)nc3cnc(N4CCNCC4)nc32)cc1 | > 20 µM (inactive) |
| COc1cccc(-c2nc(NCc3cccs3)c3ccccc3n2)c1 | > 20 µM (inactive) |
| CN1CCN(c2ncncc2-c2ccoc2)CC1 | > 20 µM (inactive) |
| CC(C)NC(=O)N1CCC2(CC1)CCN(C(=O)c1cccc(F)c1)CC2 | > 20 µM (inactive) |
| c1ccc(Nc2ncncc2-c2ccoc2)cc1 | > 20 µM (inactive) |
| Cc1nc2cnc(Oc3ccccc3)nc2n(-c2ccccc2)c1=O | > 20 µM (inactive) |

| Compound | Potency |
| --- | --- |
| COc1cccc(-c2nc(N(C)C)c3ccccc3n2)c1 | > 20 µM (inactive) |
| COCCn1c(=O)c(-c2ccccc2)nc2cncnc21 | > 20 µM (inactive) |
| COc1ccc(-c2nc3cnc(N(C)C)nc3n(Cc3cccs3)c2=O)cc1 | > 20 µM (inactive) |
| COc1ccc(-c2nc3cnc(N4CCOCC4)nc3n(Cc3cccs3)c2=O)cc1 | > 20 µM (inactive) |
| c1ccc(CNc2nc(-c3cccnc3)nc3ccccc23)cc1 | > 20 µM (inactive) |
| O=c1c(-c2cc(F)cc(F)c2)nc2cnc(N3CCNCC3)nc2n1Cc1cccs1 | > 20 µM (inactive) |
| Cc1noc(C)c1-c1cncnc1-n1ccnc1 | > 20 µM (inactive) |
| CS(=O)(=O)N1CCC2(CCN(C(c3ccccc3)c3ccccc3)CC2)CC1 | > 20 µM (inactive) |
| COCCn1c(=O)c(-c2cccc(C#N)c2)nc2cnc(N(C)C)nc21 | > 4 µM (inactive) |
| COc1ccc(C(=O)N2CCC[C@@]3(CCN(C(=O)Nc4cccc(C#N)c4)C3)C2)cc1 | > 20 µM (inactive) |
| O=S(=O)(c1ccccc1)N1CCC2(CCCN(c3ccccn3)C2)CC1 | > 4 µM (inactive) |
| O=C(Nc1cccc(F)c1)N1CCCC2(CCN(C(=O)c3cccc(F)c3)CC2)C1 | > 20 µM (inactive) |
| O=c1c(-c2ccccc2)nc2cnc(N3CCOCC3)nc2n1C1CC1 | > 20 µM (inactive) |
| c1nc(NCCN2CCOCC2)c2cc(-c3ccoc3)ccc2n1 | > 20 µM (inactive) |
| COc1cccc(Cn2c(=O)c(C)nc3cnc(Nc4ccccc4)nc32)c1 | > 4 µM (inactive) |
| Cc1noc(C)c1-c1cc(NC2CCNCC2)ncn1 | > 20 µM (inactive) |
| COc1ccc(NC(=O)N2CCCC3(CCN(C(=O)c4csnn4)CC3)C2)cc1 | > 20 µM (inactive) |
| CC(C)CN1CCCC2(CCN(C(=O)c3cccc(F)c3)CC2)C1 | > 20 µM (inactive) |
| COc1ccccc1-c1nc(N(C)Cc2ccco2)c2ccccc2n1 | > 20 µM (inactive) |
| O=c1c(-c2cccs2)nc2cnc(Oc3ccccc3)nc2n1C1CC1 | > 20 µM (inactive) |
